Paper PMC5540273 (PLoS ONE, 2017)

Columns and labels:
Conditions in all cases: concentration: 1 μM, replicates: in singlicate; n = 1
CAMK1B = system: CAMK1B
CAMK1D = system: CAMK1D
CAMK1G = system: CAMK1G
CAMK1 = system: CAMK1
CAMK2A = system: CAMK2A
CAMK2B = system: CAMK2B
CAMK2D = system: CAMK2D
CAMK2G = system: CAMK2G
CAMK4 = system: CAMK4
CAMKK1 = system: CAMKK1
CAMKK2 = system: CAMKK2
CASK = system: CASK
CDC2L1 = system: T1, CDC2L1
T1 construct: gene CDK11B

CDC2L2 = system: CDC2L2
CDC2L5 = system: T2, CDC2L5
T2 construct: gene CDK13

CDK11 = system: T3, CDK11
T3 construct: gene CDK19

CDK2 = system: CDK2
CDK3 = system: CDK3
CDK4-cyclinD1 = system: CDK4-cyclinD1
CDK4-cyclinD3 = system: CDK4-cyclinD3
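Also: KINOMEscan kinase panel screen.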

| SMILES | %Inh (CAMK1B) [%] | %Inh (CAMK1D) [%] | %Inh (CAMK1G) [%] | %Inh (CAMK1) [%] | %Inh (CAMK2A) [%] | %Inh (CAMK2B) [%] | %Inh (CAMK2D) [%] | %Inh (CAMK2G) [%] | %Inh (CAMK4) [%] | %Inh (CAMKK1) [%] | %Inh (CAMKK2) [%] | %Inh (CASK) [%] | %Inh (CDC2L1) [%] | %Inh (CDC2L2) [%] | %Inh (CDC2L5) [%] | %Inh (CDK11) [%] | %Inh (CDK2) [%] | %Inh (CDK3) [%] | %Inh (CDK4-cyclinD1) [%] | %Inh (CDK4-cyclinD3) [%] |
| --- | --- | --- | --- | --- | --- | --- | --- | --- | --- | --- | --- | --- | --- | --- | --- | --- | --- | --- | --- | --- |
| Cc1cccc(-c2nc(Nc3ccncc3)c3ccccc3n2)n1 [GW855857] | 0 | 3 | 0 | 0 | 6 | 0 | 7 | 0 | 47 | 24 | 7 | 0 | 0 | 0 | 0 | 0 | 0 | 20 | 13 | 0 |
| CN(C)CCN(C)C(=O)c1cc(-c2ccncc2)c(-c2ccc(Cl)c(O)c2)o1.Cl.Cl [SB-710397] | 6 | 13 | 0 | 10 | 0 | 0 | 0 | 1 | 0 | 0 | 0 | 29 | 0 | 0 | 0 | 15 | 0 | 20 | 23 | 9 |
| CS(=O)(=O)c1ccc(-c2nc3n(c2-c2ccncc2)CCC3)cc1 [SKF-105942] | 7 | 0 | 14 | 8 | 0 | 0 | 6 | 6 | 0 | 0 | 0 | 26 | 100 | 0 | 0 | 0 | 0 | 28 | 0 | 6 |
| COc1cc2ncnc(Nc3ccc4nc(-c5ccccc5)[nH]c4c3)c2cc1OC.Cl [GW282450] | 0 | 20 | 0 | 29 | 0 | 0 | 1 | 24 | 0 | 11 | 13 | 25 | 0 | 16 | 0 | 0 | 0 | 22 | 0 | 0 |
| Cn1ccc2ncnc(Oc3ccc(NC(=O)Nc4ccccc4)cc3)c21 | 4 | 5 | 22 | 0 | 0 | 0 | 13 | 3 | 0 | 0 | 0 | 0 | 0 | 0 | 0 | 0 | 0 | 11 | 0 | 0 |
| O=C(Nc1n[nH]c2cc(-c3cccc(F)c3F)ccc12)C1CC1 [SB-733894] | 0 | 12 | 100 | 26 | 19 | 13 | 1 | 7 | 0 | 8 | 13 | 30 | 2 | 0 | 8 | 5 | 22 | 0 | 0 | 30 |
| COc1ccc(C2=C(Nc3cccc(C(=O)O)c3)C(=O)NC2=O)cc1 [SB-390765] | 44 | 18 | 0 | 23 | 5 | 0 | 16 | 26 | 0 | 0 | 7 | 15 | 17 | 13 | 8 | 0 | 12 | 7 | 0 | 0 |
| COc1ccc(CNC(=O)NC2CCN(c3ccnc(Nc4cc(OC)c(OC)c(OC)c4)n3)C2)cc1 (centres unmarked) [GSK1379748] | 2 | 15 | 8 | 28 | 0 | 0 | 16 | 17 | 0 | 8 | 12 | 10 | 0 | 14 | 0 | 2 | 0 | 0 | 6 | 0 |
| Fc1cc(Cl)ccc1Nc1ccnc2cc(-c3ccc(CN4CCCCC4)o3)ccc12 [GW560116] | 0 | 8 | 0 | 3 | 0 | 0 | 8 | 26 | 0 | 4 | 22 | 2 | 0 | 20 | 0 | 0 | 0 | 5 | 4 | 0 |
| Cc1cccc(-c2nc(Nc3cccc(C(N)=O)c3)c3ccccc3n2)n1 [GW876019] | 0 | 0 | 9 | 0 | 0 | 0 | 7 | 0 | 3 | 12 | 0 | 30 | 0 | 2 | 10 | 8 | 0 | 59 | 18 | 0 |
| O=C(O)COc1ncnc2cc(-c3ccc4[nH]ncc4c3)sc12 | 7 | 0 | 31 | 0 | 0 | 0 | 26 | 17 | 7 | 34 | 24 | 0 | 8 | 0 | 5 | 21 | 0 | 20 | 1 | 0 |
| O=S(=O)(c1ccc(-c2ccnc3[nH]ccc23)cc1)N1CCCC1 [GSK846226] | 30 | 31 | 33 | 39 | 47 | 12 | 44 | 34 | 0 | 2 | 23 | 5 | 0 | 17 | 0 | 2 | 0 | 1 | 0 | 0 |
| Cc1ccc(NC(=O)Nc2cccc(Cl)c2)cc1-c1ccc(C(=O)Nc2ccncc2)cc1 [GSK1398468] | 28 | 13 | 0 | 7 | 0 | 0 | 7 | 27 | 0 | 0 | 25 | 5 | 0 | 22 | 0 | 14 | 33 | 6 | 0 | 11 |
| Cn1cncc1-c1ccc2ncnc(Nc3ccc(OCc4ccccc4)cc3)c2c1 [GW320571] | 11 | 23 | 16 | 23 | 0 | 0 | 9 | 10 | 23 | 0 | 0 | 0 | 0 | 0 | 0 | 10 | 4 | 2 | 0 | 13 |
| COc1cc(Nc2nccc(N3CCC(NC(=O)Nc4cc(C)ccc4C)C3)n2)cc(OC)c1OC (centres unmarked) [GSK1379762] | 14 | 10 | 0 | 17 | 0 | 0 | 0 | 16 | 0 | 21 | 0 | 42 | 0 | 0 | 0 | 17 | 0 | 15 | 0 | 0 |
| O=C(Nc1ccccc1)Nc1cccc(Oc2ccc3nccn3n2)c1 | 0 | 3 | 0 | 0 | 0 | 0 | 0 | 3 | 7 | 0 | 0 | 16 | 0 | 5 | 0 | 0 | 0 | 10 | 24 | 0 |
| O=C(Nc1n[nH]c2nc(-c3nccs3)c(Br)cc12)C1CC1 [SB-742251] | 19 | 0 | 0 | 0 | 0 | 0 | 0 | 0 | 0 | 0 | 0 | 42 | 0 | 0 | 13 | 0 | 81 | 50 | 65 | 25 |
| Cc1nnc(-c2ccc3occ(-c4ccc(S(C)=O)cc4)c3c2)[nH]1 (centres unmarked) | 1 | 15 | 23 | 9 | 4 | 12 | 10 | 12 | 0 | 14 | 14 | 0 | 0 | 0 | 11 | 0 | 2 | 7 | 0 | 2 |
| COc1cc2ncn(-c3cc(OCC4CCCO4)c(C(N)=O)s3)c2cc1OC (centres unmarked) [GSK204607] | 0 | 13 | 0 | 6 | 0 | 0 | 0 | 0 | 0 | 0 | 8 | 0 | 0 | 8 | 0 | 0 | 0 | 0 | 0 | 0 |
